The structures appear in SMILES notation. The campaign covered roughly 310,000 compounds. About 2,200 (0.71%) showed an effect of 50% or more. Effects have a minus sign here. This excerpt belongs to a sample that is enriched for strong results.

Sequence of human ether-à-go-go-related gene (hERG) potassium channel (Q12809 whole entry, looked up): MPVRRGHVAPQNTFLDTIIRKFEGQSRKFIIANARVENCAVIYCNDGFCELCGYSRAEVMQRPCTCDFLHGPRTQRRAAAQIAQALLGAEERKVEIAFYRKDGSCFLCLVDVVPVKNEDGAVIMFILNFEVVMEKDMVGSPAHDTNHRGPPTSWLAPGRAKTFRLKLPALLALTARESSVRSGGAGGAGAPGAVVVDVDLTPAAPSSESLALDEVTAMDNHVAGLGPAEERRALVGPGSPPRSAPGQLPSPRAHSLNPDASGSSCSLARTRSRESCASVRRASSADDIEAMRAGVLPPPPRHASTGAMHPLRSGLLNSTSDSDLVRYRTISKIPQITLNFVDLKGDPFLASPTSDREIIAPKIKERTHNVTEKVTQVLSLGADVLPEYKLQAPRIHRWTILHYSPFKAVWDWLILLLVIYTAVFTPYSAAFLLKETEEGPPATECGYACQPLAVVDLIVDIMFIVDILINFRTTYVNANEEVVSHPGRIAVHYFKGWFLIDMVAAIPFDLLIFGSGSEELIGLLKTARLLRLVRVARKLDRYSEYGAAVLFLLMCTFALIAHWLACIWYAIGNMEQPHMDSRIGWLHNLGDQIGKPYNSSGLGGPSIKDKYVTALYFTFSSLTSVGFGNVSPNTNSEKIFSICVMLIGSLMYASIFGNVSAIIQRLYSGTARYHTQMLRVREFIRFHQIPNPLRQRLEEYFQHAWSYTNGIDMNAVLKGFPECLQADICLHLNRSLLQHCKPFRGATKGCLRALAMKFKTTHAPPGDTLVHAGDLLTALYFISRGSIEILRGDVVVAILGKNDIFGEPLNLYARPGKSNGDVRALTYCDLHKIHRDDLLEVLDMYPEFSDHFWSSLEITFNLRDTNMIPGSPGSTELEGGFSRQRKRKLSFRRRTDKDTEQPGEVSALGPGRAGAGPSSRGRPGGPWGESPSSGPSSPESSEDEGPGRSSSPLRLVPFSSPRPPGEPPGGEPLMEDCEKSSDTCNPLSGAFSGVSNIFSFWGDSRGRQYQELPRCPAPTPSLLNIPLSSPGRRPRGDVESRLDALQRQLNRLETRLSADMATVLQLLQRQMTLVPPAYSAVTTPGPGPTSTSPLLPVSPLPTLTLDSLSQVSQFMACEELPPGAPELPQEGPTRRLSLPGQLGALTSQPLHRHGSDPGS

The assay addresses human ether-à-go-go-related gene (hERG) potassium channel (human, UniProt Q12809). The assay can be described thus: primary screen, population patch clamp on CHO cells stably expressing hERG; higher = less effect of the substance.
Take `CCn1c(/C=C/N(C)c2ccccc2)[n+](CC)c2ccc(Cl)cc21.[I-]`: the “hERG current change (%, negative = inhibition) at 1uM” value is given as -7.59%.
Consider `CCCC(O)(CCN1CCOCC1)c1ccc(Cl)cc1` (centres unmarked), for which the “hERG current change (%, negative = inhibition) at 1uM” value is 6.26%.
`N=c1c(C(=O)NCC2CCCO2)cc2c(=O)n3ccccc3nc2n1Cc1cccnc1` (centres unmarked): the “hERG current change (%, negative = inhibition) at 1uM” value is on record as -34.7%.
To `O=C(OCC(=O)N1CCCC1)c1c(Cl)ccc(Cl)c1Cl` belongs 9.45%; to `Cc1cc(=O)n2nc(N3CCC(C(=O)NCC(C)c4ccccc4)CC3)sc2n1` (centres unmarked), 11.7%.
To `CC1CCC(C(C)C)C(OC(=O)Cn2c(-c3ccccc3)[n+](C)c3ccccc32)C1.[Cl-]` (centres unmarked) belongs -42.1%.
To `COc1cccc(OCC(O)CN2CCN(C(c3ccccc3)c3ccccc3)CC2)c1.Cl` (centres unmarked) belongs 3.72%; to `O=C(Cc1ccc(Cl)cc1)N1CCN(C(=O)c2ccco2)CC1`, 4.2%.
In the case of `Cl.NS(=O)(=O)c1ccc(CCNCc2cc(Br)ccc2OCc2ccccc2)cc1`, the “hERG current change (%, negative = inhibition) at 1uM” value amounted to -44.9%.
Then `Cc1ccc2c(CN3CCN(Cc4ccccc4)CC3)cc(=O)oc2c1`, with -84%.
To `O=C(NCCN1CCN(C(=O)c2ccc(F)cc2)CC1)C(=O)NCc1ccccc1` belongs -75.1%.
With `O=C(CNC(=O)/C(=C\c1ccccc1)NC(=O)c1ccc(Br)cc1)OCc1ccccc1`, the “hERG current change (%, negative = inhibition) at 1uM” value was -68.1%.
Then `COc1ccc(Br)cc1C(=O)Nc1cccc(C)c1C`, with 2.14%; and `CCOc1ccc(NC(=O)CC2C(=O)N(c3cccc(OC)c3)C(=O)N2CCOC)cc1` (centres unmarked), with 3.67%; and `CCOC(=O)N1CCN(CCC(=O)Nc2ccc(OC)cc2OC)CC1`, with 3.55%.
Then `COc1cccc(CNn2c(-c3cccc(C)c3)nc3ccccc3c2=O)c1`, with 6.03%; and `Cc1onc(-c2ccccc2)c1C(=O)OCc1nnc(-c2ccc([N+](=O)[O-])cc2)o1`, with -51.2%; and `Cc1cc(Br)cc2c1N(C)C(=O)C2(c1ccc(O)cc1)c1ccc(O)cc1`, with 12%.
To `O=C(c1ccccc1)c1ccc(NCCCn2ccnc2)c([N+](=O)[O-])c1` belongs -65.4%; to `Cc1ccc(NC(=O)Cn2cccc2C2=NC(c3ccccc3)CO2)c(C)c1` (centres unmarked), 3.9%; to `CC(C)(C)NC(=O)CSCc1ccc(Br)cc1`, 1.24%.
As to `Cc1c(C(=O)O)c(C(=O)O)nc2ccc(N3CCOCC3)cc12`, the “hERG current change (%, negative = inhibition) at 1uM” value was 10.3%.
For the compound `Cc1cc(=S)[nH]c2c(C)cccc12`, the “hERG current change (%, negative = inhibition) at 1uM” value is 15.9%.
Then `CCCN1C2CCCC1CC(NC(=S)Nc1cccc(C)c1)C2` (centres unmarked), with -12.7%; and `CCCC(C(=O)NC(C)(C)CC)N(CC1CCCO1)C(=O)CNS(=O)(=O)c1ccc(F)cc1` (centres unmarked), with -12.1%.
Then `COc1ccc(CNC(=O)c2ccccc2C(=O)O)cc1`, with 0.458%; and `C=C(C)CN1C(=O)c2ccccc2C1=O`, with 4.89%.
In the case of `C=C(C)CSc1nc(N)c2c(C)c(C)sc2n1`, the “hERG current change (%, negative = inhibition) at 1uM” value is on record as 10.3%.
To `O=C1CC2(CCN(C(=O)COc3ccc(Cl)cc3)CC2)Oc2ccccc21` belongs -70.4%; to `CCCN1CCC(N(CCc2ccccc2)Cc2ccccc2)CC1`, -73.2%.
Then `Cc1ccc2[nH]c(=O)c(CN(Cc3nnnn3Cc3ccccc3)C3CCCC3)cc2c1`, with 11.9%.
Then `CCCN1CCC(=O)N([C@H](CSc2ccc(OC)cc2)Cc2ccccc2)CC1`, with -36.3%.
Take `CCN1CCC(N2CCN(c3ccc(Cl)cc3)CC2)CC1`: the “hERG current change (%, negative = inhibition) at 1uM” value was 10.7%.
To `Cc1ccc(S(=O)(=O)N(CC(O)CN(C)C)c2ccccc2)cc1.Cl` (centres unmarked) belongs -43.8%.
Turning to `CCN(CC(=O)NCc1ccc(F)cc1)C(=O)CN1CCN(c2ccccc2OC)CC1`, the “hERG current change (%, negative = inhibition) at 1uM” value stood at -44.4%.
To `Nc1nccnc1C(=O)N/N=C/c1ccco1` belongs 13.2%; to `COCCNC(=S)NC1CC2CCCC(C1)N2Cc1cccs1` (centres unmarked), -1.25%.
Then `Cc1cc(N2CCCC2)nc2ccc(NC(=S)NCCCOC(C)C)cc12`, with -78.6%; and `O=C(CC1C(=O)NCCN1Cc1ccc(Cl)c(F)c1)NC1CCC1` (centres unmarked), with 14%.
To `COc1ccc(CN(C)S(=O)(=O)c2nnc(NC(=O)c3cccc(F)c3)s2)cc1OC` belongs 6.86%; to `OC(CN1CCN(Cc2ccccc2)CC1)c1ccccc1` (centres unmarked), 0.933%; to `O=C(CN1CCCC1)NN=C(c1ccccc1)c1ccccc1`, -49%.
As to `CC(=O)Nc1ccc(CN2CCC(CO)(CCOc3ccccc3)CC2)cc1`, the “hERG current change (%, negative = inhibition) at 1uM” value is recorded as -43.8%.
For `COc1cccc(CN(C)CC(O)COC(c2ccccc2)c2ccccc2C)c1` (centres unmarked), the “hERG current change (%, negative = inhibition) at 1uM” value amounted to -8.56%.
To `Cc1ccc(-c2cc(C(=O)NCCc3ccccn3)c3ccccc3n2)c(C)c1` belongs -13.8%.
Then `N=c1c(C(=O)NC2CCCCC2)cc2c(=O)n3ccccc3nc2n1Cc1ccco1`, with -59.1%; and `O=C(CCSc1ccccc1)OCn1nnc2ccccc2c1=O`, with 13.7%.
Then `CC1(C(=O)NC(=S)N(Cc2ccccc2)c2ccccn2)CC1(Cl)Cl` (centres unmarked), with 12.4%; and `CCN1CCN(S(=O)(=O)c2ccc(Cl)c(C(=O)NC(C)c3ccccc3Cl)c2)CC1` (centres unmarked), with 5.99%; and `CSCCC(NC(=O)c1ccco1)C(=O)N1CC=C(c2ccccc2)CC1` (centres unmarked), with -1.93%.
On to `CN(C)c1cc(NC(=O)CNC(C)(C)C)c2ccccc2n1.O=C(O)C(=O)O`, for which the “hERG current change (%, negative = inhibition) at 1uM” value is reported as 2.05%.
Then `COc1ccc(CCn2c(=N)c(C(=O)NCC3CCCO3)cc3c(=O)n4ccccc4nc32)cc1` (centres unmarked), with -84.4%; and `Cc1ccc(S(=O)(=O)N(C)C)cc1NC(=O)COC(=O)C1CCN(S(=O)(=O)c2cccs2)CC1`, with -58.4%; and `O=C(Cn1nc(C(F)F)cc1C1CC1)NCCC1=CCCCC1`, with 9.48%.
To `CCOC(=O)CSc1nc2ccccc2c(=O)n1CC1CCCC1` belongs -63.8%; to `COCCc1ncc(CN2CCC(C(=O)Nc3ccc(-n4cccn4)cc3)CC2)cn1`, -5.56%; to `CCOC(=O)C1(CCOc2ccccc2)CCN(Cc2ccc(C)o2)CC1`, -32.8%.
Then `COc1cccc(CNC(=O)Cc2nc3nc(C)cc(C)n3n2)c1`, with 14.5%; and `COc1cc(OC)cc(-c2nc(SCC(=O)Nc3ccccc3F)n[nH]2)c1`, with 11.9%.
As to `Cc1ccc2c(Cn3ccnc3)cc(=O)oc2c1C`, the “hERG current change (%, negative = inhibition) at 1uM” value was 15.6%.
Then `COc1ccc(/C=C(/NC(=O)c2ccccc2)C(=O)NCc2ccncc2)cc1`, with -12.6%.
For the compound `COc1ccccc1Nc1nc(N)nc(CN2CCN(Cc3ccc4c(c3)OCO4)CC2)n1`, the “hERG current change (%, negative = inhibition) at 1uM” value is on record as -79.8%.
Then `CC(=O)N1CCN(c2nc(-c3cccs3)nc3ccccc23)CC1`, with -49.4%; and `Fc1ccc(NC(=S)NC2CCN(Cc3ccccc3)CC2)cc1`, with 6.75%; and `O=C1N(Cc2cccc(Cl)c2)C[C@@H]2C[C@@H](c3cccn3-c3ccccn3)N3CCC[C@@]123`, with -56.9%.
To `COc1ccc(-n2c(NCCN(C)C)nc3sc4c(c3c2=O)CCCCC4)cc1` belongs -69.4%; to `COCCCn1c(C(=O)N2CCOCC2)cc2c(=O)n3ccccc3nc21`, 3.13%; to `CCOc1ccccc1CN1CCN(Cc2cccc3nonc23)CC1CCO` (centres unmarked), -50%.
To `COc1ccc(C=C2c3ccccc3C(=O)c3ccccc32)c(OC)c1` belongs 7.49%; to `OCC1(Cc2ccccc2Cl)CCN(C/C=C/c2ccccc2)CC1`, -27.8%.
For `COc1ccc(CCn2c(=N)c(C(=O)NC3CCCCC3)cc3c(=O)n4ccccc4nc32)cc1`, the “hERG current change (%, negative = inhibition) at 1uM” value is -84.1%.
Turning to `CC(C)Cn1c(CN2CCN(C)C(CCO)C2)nc2ccccc21` (centres unmarked), the “hERG current change (%, negative = inhibition) at 1uM” value was 12.7%.
As for `O=[N+]([O-])c1ccc(N2CCN(CC3CCCCC3)CC2)cc1`, the “hERG current change (%, negative = inhibition) at 1uM” value is on record as -23%.
Then `COCCN(Cc1cc2cc(C)ccc2n2nnnc12)C(=S)Nc1ccccc1C`, with 17%; and `O=C(C1CCCN1S(=O)(=O)c1cccc2nsnc12)N1CCN(c2ccccc2)CC1` (centres unmarked), with -1.72%.
Then `CC(C)(C)CN1CCNC(=O)C1CC(=O)NCCc1cnn(-c2ccccc2)c1` (centres unmarked), with 5.53%; and `Cc1ccc(CN2C(=O)CN=C(c3ccccc3)c3ccccc32)cc1`, with 2.73%; and `COc1ccc(C2c3ccc(O)cc3Oc3ncn4nc(-c5ccncc5)nc4c32)cc1OC` (centres unmarked), with -0.788%.
For the compound `COc1ccc(S(=O)(=O)Nc2ccc(Cc3ccncc3)cc2)cc1C`, the “hERG current change (%, negative = inhibition) at 1uM” value was found to be 0.33%.
Take `COc1cc2c(C(=O)N3CCCc4ccccc43)cn(C)c(=O)c2cc1OC`: the “hERG current change (%, negative = inhibition) at 1uM” value is 7.48%.
To `Cc1ccsc1C(=O)C1CCCN(Cc2cccn2-c2ccccn2)C1` (centres unmarked) belongs -81.7%.
Then `CSC(=NC#N)N1CCN(c2ccc([N+](=O)[O-])cc2)CC1`, with -80.9%; and `CCCn1c2ccc(C)cc2c2nnc(SCCN3CCOCC3)nc21`, with 19%.
Then `O=C(c1cc([N+](=O)[O-])ccc1N1CCOCC1)N1CCN(c2ccccc2)CC1`, with 7.19%; and `CC(C)C(=O)Nc1cccc(NC(=O)c2cccnc2)c1`, with -1.01%.
Regarding `COc1ccc(-c2c[n+]3c(n2-c2ccccc2)SCC3)cc1.[Br-]`, the “hERG current change (%, negative = inhibition) at 1uM” value came out at -6.21%.
